Measured values from ChEMBL document CHEMBL1201862, “PubChem BioAssay data set” (2004).
About 5,500 (10%) of roughly 53,000 sequences were called active. This is one part of a sample in which actives are shown more often than they occur. Cut-off read from the data, not from the text of the source: active = GI50 up to about 1.1 µM and inactive = higher. Potency and affinity values are given separately.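 Dose response: 5 concentrations. Exposure: 48 h. Format: 96-well plates. Endpoint: linear interpolation; highest concentration if not reached. GI50 marks 50% less growth.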

tested on: HL-60; experiment: NCI tumour cell line growth inhibition, 48 h

Row | Substance | GI50
1 | ACRIFLAVINE HYDROCHLORIDE, CHEMBL5219995 | 333 nM
2 | [Bis(aminomethyl)dimethylsilane]tetrachloroplatinum(IV), CHEMBL2146190 | 248 nM
3 | [Bis(aminomethyl)tetramethylenesilane]tetrachloropaltinum(IV), CHEMBL2146189 | 115 nM
4 | [Bis(aminomethyl)ethylmethylsilane]tetrachloroplatinum(IV), CHEMBL2146192 | 156 nM
5 | cis-Bis[[(trimethylsilyl)methyl]amino]tetrachloroplatinum(IV), CHEMBL2146191 | 1760 nM
6 | CISPLATIN, CHEMBL11359 | 542 nM
7 | [Bis(aminomethyl)pentamethylenesilane]tetrachloropaltinum(IV), CHEMBL2146204 | 56.6 nM
8 | mu-(1,7-nanodiamine-N,N')bis-(cis-aminedichloroplatimum (II)), CHEMBL2146215 | 1640 nM
9 | [Bis(aminomethyl)tetramethylenesilane]dichloropaltinum(II), CHEMBL2146205 | 1570 nM
10 | [Bis(aminomethyl)diethylsilane]tetrachloroplatinum(IV), CHEMBL2146203 | 91.2 nM
11 | [Bis(aminomethyl)dimethylsilane]dichloroplatinum (II), CHEMBL2146201 | 1300 nM
12 | [Bis(aminomethyl)pentamethylenesilane]dichloropaltinum(II), CHEMBL2146202 | 51.3 nM
